Assay [1] can be described thus: IUF_NPC2-5_viability_120hr: Viability Assessment at 120 hours in the Leibniz Research Institute for Environmental Medicine (IUF) Neural Progenitor Cell Migration and Differentiation Assay (NPC2-5) (AID 2284312; active = hit-call score of the fitted dose curve at least 0.9, where 1 is the maximum; inactive = score below 0.9). A digest of the protocol: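 Human fetal neural progenitor spheres (0.3 mm) plated on poly-D-lysine/laminin in N2 differentiation medium, exposed 120 h with half-medium refresh at day 3. Viability by alamar blue resazurin fluorescence; 7 concentrations, DMSO max 0.1%.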

The subject of assay [2] is Brachyury (BRA) Protein Expression, Deisenroth Lab, TBXT (gene 6862). The experiment in a line: CCTE_Deisenroth_DEVTOX-GLR_legacy_Bra: (Legacy) CCTE's DevTox GLR-Endo Assay Evaluation of Brachyury (BRA) Protein Expression, Deisenroth Lab (AID 2284329; active = hit-call score of the fitted dose curve at least 0.9, where 1 is the maximum; inactive = score below 0.9). A digest of the protocol:
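RUES2-GLR human pluripotent cells are differentiated for 48 h and receive two chemical exposures 24 h apart, at 10 concentrations from 1 nM to 200 uM. Cells are fixed, nuclei stained and imaged. Bra+ cells are those with mean Bra intensity over 5x BMAD above the pluripotent control median, expressed as a percentage of cell count, after subtracting the 0.2% DMSO control median.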

Assay [3] can be described thus: CCTE_Deisenroth_DEVTOX-GLR_legacy_CellCount: (Legacy) Viability Assessment in CCTE's DevTox GLR-Endo Assay, Deisenroth Lab (AID 2284331; active = hit-call score of the fitted dose curve at least 0.9, where 1 is the maximum; inactive = score below 0.9). The conditions noted are these: actives raise or lower the signal. A digest of the protocol:
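Seed RUES2-GLR 24 h; differentiate 48 h, dosing at 0 and 24 h; fix, stain nuclei; image 5 fields/well; count nuclei. Conc. 1 nM - 200 uM, single technical replicate, n=4 experiments; bidirectional fit vs 0.2% DMSO.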

The test system of the next assay is IYD (gene 389434). The experiment in a line: CCTE_GLTED_hIYD: CCTE's human Iodotyrosine Deiodinase (xIYD) Inhibition Assay, Great Lakes Toxicology and Ecology Division (GLTED) Lab (AID 2284317).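 Also: cell-free human IYD enzyme made in baculovirus insect cells; iodide freed from monoiodotyrosine measured by cerium arsenite color change at 420 nm.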 The method, boiled down:
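Human IYD expressed in a baculovirus-insect cell system was incubated 3 h with monoiodotyrosine and test chemical. Released iodide, separated on Dowex columns, was quantified by the Sandell-Kolthoff reaction at 420 nm; plates were normalized to MNT and DMSO/NaOH controls.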

Assay [4] is described as follows: VALA_TUBHUV_Antagonist_CellCount: Viability Assessment in the VALA Sciences human Umbilical Vein Endothelial Tubule Formation (TUBHUV) Antagonism Assay (AID 2284310). A digest of the protocol:
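HUVEC co-cultured with HDF (1:3) 3 days in 10 ng/ml VEGF, then 3 days with compounds in VEGF medium. Fixed, nuclear stain and CD31 immunofluorescence, imaged; cell counts fitted versus 0.1% DMSO, loss of signal read as lower viability.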

Assay [5] in a line: VALA_TUBIPS_Agonist_TubuleLength: VALA Sciences human iPS-derived Endothelial Tubule Formation (TUBIPS) Agonism Assay (AID 2284311). The method, boiled down:
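Human iPS-derived endothelial cells were exposed to compound for 72 h. Tubule formation was imaged by high-content fluorescence and scored as gain of signal relative to DMSO vehicle (agonist mode).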

The nature of assay [6]: VALA_MIGHUV2_Bcatenin: VALA Sciences human Umbilical Vein Endothelial Cell Migration (MIGHUV) Assay, Nuclear Translocation of beta-Catenin after Recovery (AID 2284315). The method, boiled down: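 HUVEC (4000 cells/well) scratch-wounded, dosed within 30 min over 6 concentrations in triplicate, recovered 24 h. After fixation, Hoechst and anti-beta-catenin immunofluorescence imaged for nuclear CTNB. Gain of signal versus 0.1% DMSO.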

The nature of assay [7]: VALA_MIGHUV2_WoundArea: VALA Sciences human Umbilical Vein Endothelial Cell Migration (MIGHUV) Assay, Area of Scratch Wound after Recovery (AID 2284316). The method, boiled down:
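HUVEC seeded at 9000 cells/well, scratched after 24 h; test chemical added within 30 min, 6-point concentration response in triplicate (0.1% DMSO vehicle). After 24 h wound recovery, cells fixed and Hoechst-stained nuclei in wound area imaged; Cytochalasin D reference control.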

Assay [8] in a line: CCTE_Deisenroth_5AR_NBTE_donor: CCTE's 5alpha-reductase NanoBRET Target Engagement Assay […], Deisenroth Lab (AID 2284319; active = hit-call score of the fitted dose curve at least 0.9, where 1 is the maximum; inactive = score below 0.9). The conditions noted are these: actives raise or lower the signal. The method, boiled down: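 In this secondary endpoint, donor luminescence from SRD5A2-NanoLuc in transfected HEK293T flags artifacts. Test chemical (10 nM - 29.9 uM) is present five hours, tracer the last two; mock-tracer wells run plate-matched; data fitted bidirectionally against DMSO.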

A short description of assay [9]: CCTE_Deisenroth_5AR_NBTE_acceptor: CCTE's 5alpha-reductase NanoBRET Target Engagement Assay - Autofluorescence Screen, Deisenroth Lab (AID 2284321; active = hit-call score of the fitted dose curve at least 0.9, where 1 is the maximum; inactive = score below 0.9;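 also: compound fluorescence in the acceptor channel under 460 nm excitation flags autofluorescence artifacts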). The conditions noted are these: actives raise or lower the signal. The method, boiled down:
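HEK293T cell-based NanoBRET assay read 5 h after dosing; this acceptor channel serves as an autofluorescence artifact screen. Chemicals at nominal 100 uM were scanned in three independent runs (n=3), excitation 460 nm. Fitting was bidirectional versus DMSO baseline.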
For orientation: In BRET a luciferase serves as donor, and the signal depends on an acceptor being close.

In a further assay the test system is SRD5A2 (gene 6716). The experiment in a line: CCTE_Deisenroth_5AR_NBTE_ratio: CCTE's 5alpha-reductase NanoBRET Target Engagement Assay - Ratio, Deisenroth Lab (AID 2284322; active = hit-call score of the fitted dose curve at least 0.9, where 1 is the maximum; inactive = score below 0.9). The conditions noted are these: actives raise or lower the signal. A digest of the protocol: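 Reverse-transfect HEK293T with pNLF1-C-SRD5A2, express 20 h. Pre-incubate cells with chemical 3 h (8-point series, 10 nM - 29.9 uM, duplicate). Add testosterone tracer, 2 h more. Add substrate/inhibitor, read donor and acceptor emission.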

Assay [10] in a line: VALA_TUBHUV_Antagonist_TubuleLength: VALA Sciences human Umbilical Vein Endothelial Tubule Formation (TUBHUV) Antagonism Assay (AID 2284325). The method, boiled down: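 HUVEC–HDF co-culture (1:3) pre-grown 3 days with 10 ng/ml VEGF, then 3 days with compound plus VEGF. Fixed, nuclear and CD31 stained; total tubule length by imaging versus 0.1% DMSO; suramin 100 uM positive control.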

Assay [11] can be described thus: VALA_TUBIPS_Antagonist_CellCount: Viability Assessment in the VALA Sciences human iPS-derived Endothelial Tubule Formation (TUBIPS) Antagonism Assay (AID 2284335).
Assay [12] is described as follows: VALA_MIGHUV1_ScratchOnly_WoundArea: VALA Sciences human Umbilical Vein Endothelial Cell Migration (MIGHUV) Assay, Area of Scratch Wound Inhibited Recovery (AID 2284336). The method, boiled down: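 HUVEC monolayers (9000 cells/well) were scratched after 24 h, dosed within 30 min (six concentrations, triplicate, 0.1% DMSO), allowed 24 h recovery, then fixed. Hoechst-stained nuclei in the wound imaged; cytochalasin D as reference.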

Assay [13] in a line: TAMU_PeakParms_SingleDonor1434_Asystole: Texas A&M University (TAMU) 1.5-hr Human Induced Pluripotent Stem Cell (iPSC)-derived Cardiomyocytes Calcium (Ca+2) Flux Assay for Cardiotoxicity: Asystole (quiescence of beating) (AID 2284328). A digest of the protocol: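 Donor 1434 iPSC-cardiomyocytes exposed 90 min at 37C, 5% CO2, to 0.2, 1, 10 and 100 uM in 0.5% DMSO. Ca2+ dye fluorescence gave average peak frequency; POD is EC95, a 95% beat-rate drop versus controls.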

Assay [14] can be described thus: VALA_MIGHUV2_CellCount: Viability Assessment in the VALA Sciences human Umbilical Vein Endothelial Cell Migration (MIGHUV) Assay, Area of Scratch Wound after Recovery (AID 2284314). A digest of the protocol: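 Scratch-wounded HUVEC monolayers received test chemical within 30 min, 6-point concentration response in triplicate, 0.1 % DMSO vehicle. After 24 h wound recovery, fixed cells were Hoechst-stained and nuclei imaged; loss of signal versus DMSO indicates reduced viability.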

Assay [15] in a line: CCTE_Mundy_HCI_iCellGluta_NOG_NeuriteLength: CCTE's Neurite Outgrowth Assay in iCellGluta cells for Neurite Length, Mundy Lab (AID 2284318). A digest of the protocol:
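Automated high-content imaging of betaIII-tubulin (Alexa Fluor-488) and Hoechst-stained cells gave neurite length, normalized to the DMSO baseline.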

The nature of assay [16]: IUF_NPC1_cytotoxicity_72hr: Cytotoxicity Assessment at 72 hours in the Leibniz Research Institute for Environmental Medicine (IUF) Neural Progenitor Cell Proliferation Assay (NPC1) (AID 2284332).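 Also: rising LDH signal means more cytotoxicity.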 A digest of the protocol: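 Single human fetal cortex neural progenitor spheres (GW 16-19, 0.25-0.35 mm) in EGF/FGF proliferation medium were exposed to compound for 72 h at 37C without renewal. Medium LDH release was read as resorufin fluorescence and fitted as gain-of-signal.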

Assay [17] is described as follows: VALA_MIGHUV1_ScratchOnly_CellCount: Viability Assessment in the VALA Sciences human Umbilical Vein Endothelial Cell Migration (MIGHUV) Assay, Scratch Wound Inhibited Recovery (AID 2284327). A digest of the protocol:
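HUVEC scratched after 24 h culture, chemical added within 30 min at 6 concentrations in triplicate (0.1% DMSO vehicle). After 24 h recovery, fixed cells were counted by Hoechst nuclear imaging in the wound area.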

A short description of assay [18]: VALA_TUBIPS_Antagonist_TubuleLength: VALA Sciences human iPS-derived Endothelial Tubule Formation (TUBIPS) Antagonist Assay (AID 2284313). A digest of the protocol: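 Cells grown 3 days with 10 ng/ml VEGF, then exposed to compounds in VEGF medium for another 3 days. After fixation, nuclear stain and CD31 immunofluorescence imaging gave mean total tubule length against 0.1% DMSO; suramin (100 uM) inhibition control.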

One may read the AC50 as the concentration at which the activity in the assay is half-maximal.

Results filed as inconclusive are left out. Calls of active or inactive are those of the source. The calls were made as follows, unless noted: active = hit-call score of the fitted dose curve at least 0.9, where 1 is the maximum; inconclusive = response in the unintended direction; inactive = score below 0.9.

As to `CN(C)CCCN1c2ccccc2Sc2ccc(Cl)cc21`, the AC50 in assay [1] is 10.9 µM (active).

As for `Cc1cn([C@H]2C=C[C@@H](CO)O2)c(=O)[nH]c1=O`, the result in [2] and in assay [3] was inactive.

In the case of `S=c1[nH]c2ccccc2s1`, the compound was classed as inactive with IYD (gene 389434).

On to `O=C1OC(c2ccc(O)cc2)(c2ccc(O)cc2)c2ccccc21`, for which the result in assay [4], in assay [5], in assay [6], in assay [7], in assay [8] and in [9] was inactive. The result in [11] was inactive. In addition, the AC50 is 50 µM (active) with SRD5A2 (gene 6716), 50 µM (active) in [10] and 75.4 µM (active) in assay [12].

In the case of `Nc1nc(=S)c2[nH]cnc2[nH]1`, the outcome in assay [13] was inactive.

As for `CCCCC(CC)COP(=O)(OCC(CC)CCCC)OCC(CC)CCCC` (stereo not given), the result in assay [4] and in assay [14] was inactive. The AC50 in [10] is 10 µM (active).

Consider `O=Cc1ccccc1C=O`, for which the AC50 in the assay with IYD (gene 389434) was 60.2 µM (active).

On to `Cc1ccc(-c2cc(C(F)(F)F)nn2-c2ccc(S(N)(=O)=O)cc2)cc1`, for which the compound was classed as inactive in assay [4], in [5], in assay [14], in assay [7], in assay [11] and in assay [12].

As for `Cc1c(C)c2c(c(C)c1O)CCC(C)(COc1ccc(CC3SC(=O)NC3=O)cc1)O2` (stereo not given), the concentration at half-maximal activity (AC50) is 94.7 µM (active) in the assay on IYD (gene 389434) and 29.7 µM (active) in the assay on SRD5A2 (gene 6716). Moreover, the compound was classed as inactive in [8] and in [9].

As to `CC(=O)CC(c1ccccc1)c1c(O)c2ccccc2oc1=O` (stereo not given), the call in assay [1], in assay [15], in [2], in [3] and in assay [16] was inactive.

Regarding `CCN(CC)CCOc1ccc(C(=C(Cl)c2ccccc2)c2ccccc2)cc1`, in the assay on IYD (gene 389434), the AC50 is 16 µM (active). Besides, the result (in [8]; in assay [9]; in the assay on SRD5A2 (gene 6716)) was inactive.

For `CCCCC(CC)COC(=O)CCCCCCCC(=O)OCC(CC)CCCC` (stereo not given), the result (in assay [8]; in [9]; with SRD5A2 (gene 6716)) was inactive.

For the compound `CCc1nc(N)nc(N)c1-c1ccc(Cl)cc1`, the outcome in assay [13] was inactive.

For `COC(=O)[C@H]1[C@H]2C[C@@H]3c4[nH]c5cc(OC)ccc5c4CCN3C[C@H]2C[C@@H](OC(=O)c2cc(OC)c(OC)c(OC)c2)[C@@H]1OC`, the compound was classed as inactive in assay [5], in assay [14], in assay [7], in [17], in assay [13] and in [11]. The compound was classed as inactive in assay [12]. For the same compound, the AC50 in [10] is 84.3 µM (active).

As for `C/C=C/C=C/C(=O)O`, the outcome (in [8]; in [9]; with SRD5A2 (gene 6716)) was inactive.

With `O=C1NC(=O)C(c2ccccc2)(c2ccccc2)N1`, the call in assay [1], in [3] and in assay [16] was inactive.

As to `O=C(O)c1cccnc1`, the result in assay [2] and in assay [3] was inactive.

For `O=C(O)CC(O)(CC(=O)O)C(=O)O`, the outcome in assay [13] was inactive.

Consider `Nc1nc(Cl)nc2c1ncn2[C@H]1C[C@H](O)[C@@H](CO)O1`, for which the call in assay [4] and in assay [6] was inactive. Besides, the AC50 is 1.78 µM (active) in assay [18]; 2.48 µM (active) in assay [14]; 28.9 µM (active) in assay [7]; 0.703 µM (active) in [10]; 0.956 µM (active) in assay [11]; 23.2 µM (active) in assay [12].

As for `O=C(O)c1[nH]n(-c2ccc(S(=O)(=O)O)cc2)c(=O)c1N=Nc1ccc(S(=O)(=O)O)cc1`, the AC50 in assay [8] is 35 µM (active); in the assay on SRD5A2 (gene 6716) it was 57.5 µM (active). For the same compound, the result in assay [9] was inactive.

Regarding `O=C1c2c(O)cccc2Cc2cccc(O)c21`, the outcome in [8] and in assay [9] was inactive. In the assay with SRD5A2 (gene 6716), the AC50 was 75.5 µM (active).

On to `OCC(O)CO`, for which the call in [1], in assay [15] and in assay [16] was inactive.

For `CCCCCCCCCCCCCCOS(=O)(=O)O`, the AC50 was 29.6 µM (active) in the assay with IYD (gene 389434) and 26.1 µM (active) with SRD5A2 (gene 6716). In addition, the result in [8] and in assay [9] was inactive.

Source of the values: PubChem BioAssay (EPA / NIEHS).
